Consider 40 compounds from PubChem BioAssay (NCI).

SMILES strings stand for the structures. This is part of a sample that, as a whole, favours compounds with a hit. Of some 83,000 tested, about 20% had one in any assay.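 Growth was measured after 48 h exposure to one concentration of compound in 96-well plates. Values under 10 count as active.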 Unmarked numbers belong to inactive results. Calls of active or inactive are those of the source.

The test deals with HL-60(TB) leukemia. Put plainly: NCI-60 one-dose screen, 48 h (100 = growth as untreated, 0 = no growth, -100 = all killed). Particulars: 10 µM unless noted.
As to `CCc1cc2c(cc1N1CCC(N3CCOCC3)CC1)C(C)(C)c1[nH]c3cc(C#N)ccc3c1C2=O`, the growth was -6.15% (active).
With `CCN(CC)CCOC(=O)Nc1ccccc1Cl`, the growth is 102%.
The result for `O=c1oc2ccc(I)cc2c(=O)n1-c1ccc(Cl)cc1F` reads -47.1% (active); that for `C=C1C(=O)O[C@H]2[C@H]1CC/C(C=Nc1c(N)cc(F)cc1Br)=C\CC[C@@]1(C)O[C@@H]21`, 37.1%.
The result for `Oc1ccc(N=Cc2ccccc2)cc1` reads 0.519% (active); that for `O=[N+]([O-])c1ccc(O)c(-c2nc3ccccc3s2)c1`, 52.8%; that for `COc1ccc(/C=N\NC(=O)CN2CCN(c3cc4c(cc3F)c(=O)c(C(=O)N/N=C/c3ccc(OC)cc3)cn4C3CC3)CC2)cc1`, 86.6%.
The result for `Nc1nnc2cc(F)ccc2n1` reads 107%; that for `OC1OC(COC(c2ccccc2)(c2ccccc2)c2ccccc2)C(O)C(O)C1O` (stereo not given), 97.4%.
In the case of `NC(=S)N/N=C(/c1ccccc1)c1ccccc1N`, the growth is 73.3%.
For the compound `O=S(=O)(O)C(Nc1ccccc1)c1ccccc1` (stereo not given), the growth is 87.2%.
The result for `Cc1ccc(-c2ccc(/C=C(\C#N)c3nc(-c4ccco4)cs3)o2)cc1` reads 101%; that for `CN1C(=O)NC(c2ccc3c(c2)OCO3)C=C1c1ccccc1` (stereo not given), 99%; that for `CCO/C=N/C1=C(C#N)C(c2ccc(Cl)cc2)c2c(c3ccc(C)cc3[nH]c2=O)O1` (stereo not given), 88.6%.
The result for `O=C(O)c1cccc2cccc(-c3c4ccc(=O)c(O)c-4oc4c(O)c(O)ccc34)c12` reads 67.6%; that for `CCc1oc2ccccc2c1C(=O)c1cc(Br)c(O)c(Br)c1`, 53%.
Turning to `CCCCCCN(CCCCCC)c1ccc(/C=C2/SC(=O)NC2=O)c(C)c1`, the growth was 77.1%.
As for `COc1cc(CCn2nnc3c(NCCCCO)ncnc32)cc(OC)c1`, the growth was 133%.
The result for `C#C[C@]1(O)CC[C@H]2[C@@H]3CC[C@H]4CC(F)(F)CC[C@]4(C)[C@H]3CC[C@@]21C` reads 107%; that for `CCN1CCN(CCNc2nccc(-c3c(-c4ccc(F)c(OC)c4)nc4sccn34)n2)S1(=O)=O`, 89.1%; that for `CCCC(=O)CC(=O)c1ccccc1`, 112%.
As to `CC(=O)c1c(Nc2cccc(F)c2)[nH]c2c(Cl)cc(Cl)c(Cl)c2c1=O`, the growth was -36.5% (active).
Turning to `COC(=O)[C@]12CC[C@@H](C)[C@H](C)[C@@H]1C1=CC[C@@H]3[C@@]4(C)C(C=O)=C[C@@](C)(CO)[C@@H]4[C@H](O)C[C@@]3(C)[C@]1(C)CC2`, the growth was -14.4% (active).
The result for `FC(F)(F)c1[nH]ncc1-c1nc2ccc3n[nH]c(C#Cc4cccnc4)c3c2c2c1CCCC2` reads 24.4%; that for `C[C@]12CC[C@@H]3c4cc(O)c(O)cc4CC[C@H]3[C@@H]1CC[C@@H]2O`, 4.62% (active).
The result for `CCn1cc(C2NC(=O)c3ccccc3N2)c2cccc(C)c21` (stereo not given) reads -56.2% (active).
The result for `O=C1/C(=C/c2cccc3cnccc23)Cc2cc(F)ccc21` reads 105%.
For the compound `O=C(CN1CCN(c2cc3c(cc2F)c(=O)c(C(=O)O)cn3C2CC2)CC1)N/N=C/c1ccco1`, the growth is 103%.
Take `O=c1[nH]c(NCc2ccccc2)nc2nc(Nc3ccc(NC(=S)Nc4ccccc4)cc3)nc(-c3ccc(O)cc3O)c12`: the growth was 98.4%.
For the compound `COc1ccc(C(=O)C(C)Br)cc1OC` (stereo not given), the growth was 96.7%.
The result for `CC1=CC(C)=Nc2ccc(Cl)cc2N1` reads 101%; that for `CCOC(=O)c1ccc(NC(=O)CCCN(CC)CC)cc1`, 100%; that for `Cc1ccccc1-n1nnc(C(=O)Nc2nc3ccc(F)cc3s2)c1C`, 1.12% (active).
The result for `Cc1oc2c(c1C(=O)N1CC[C@@H](N)C1)C(=O)c1c(c(O)c3ccccc3c1O)C2=O` reads -22.8% (active); that for `CCN(CC)CCOc1nc2ccccc2c2c1-c1ccc(OC)cc1C2=O`, 9.1% (active); that for `CN1/C(=C\C(I)C(I)C2=[N+](C)c3ccccc3C2(C)C)C(C)(C)c2ccccc21` (stereo not given), -20.1% (active).
The result for `CC1=NNC(=O)C1C` (stereo not given) reads 124%; that for `COC(=O)C(C)NC1=C(Cl)C(=O)C(NC(C)C(=O)OC)=C(Cl)C1=O` (stereo not given), 97.8%.
Consider `O=S(=O)(O)CCl`, for which the growth is 94.7%.
For the compound `C#Cc1cccc(NC(=O)Nc2cccc(N=C=S)c2)c1`, the growth is 98.7% [8.25 µM].
